# PubChem BioAssay (NCATS)
# Unmarked numbers belong to inactive results. Records with an inconclusive call do not appear. Calls of active or inactive are those of the source. Unless noted, the call rests on the fitted dose curve; in most records, active means well fitted curve in either direction with a large enough effect (not every such curve was filed as active); inconclusive means small, poorly fitted or top-dose-only effect, or another doubt; inactive means flat fitted curve, though single readings scatter.
# What was measured:
# [1] = molecular target: Lysosomal acid glucosylceramidase (Homo sapiens) (UniProt P04062); assay: Glucocerebrosidase-p2 (AID 348; in the data active means potency below about 10 µM; further: potency means the concentration at half of the fitted maximal effect); details: purified GBA, blue fluorogenic substrate, 40 min
# In short: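 Compounds titrated from 0.6 nM upwards against 0.2 nM enzyme in pH 5.9 citric acid/KH2PO4, taurocholate, tween-20; blue fluorogenic substrate 80 uM, 40 min room temperature, stopped and read Ex 365/Em 440 for AC50.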
# [2] = AP1 Signaling Pathway (AID 357); details: ME-180 AP-1-bla reporter, EGF-induced, beta-lactamase ratio, 5 h; at 7.69 µM (top of the series) unless noted;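 further: ME-180 reporter cells stimulated with EGF at its EC50 level; on the % scale 0 is the no-effect control and ±100 the full control effect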
# In short: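 Beta-lactamase reporter under AP-1 response element, ME-180 background. Stimulus: EC50 EGF. Compound exposure 5 h, 37 °C. Detection: CCF4, 2.5 h RT, 460/530 nm. Values: AC50 from titration.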
# [3] = molecular target: Cytochrome P450 1A2 (Homo sapiens) (UniProt P05177); assay: p450-cyp1a2 (AID 410; calls by dose curve; further: potency means the concentration at half of the fitted maximal effect;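 on activity change, negative = inhibition: -100% = full effect of reference inhibitor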); details: recombinant CYP1A2, luciferin-ME demethylation, luminescence; series mostly up to 11.4 µM
# In short: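 Inhibition was calculated relative to 57 uM furafylline (full inhibition). The reaction used human CYP1A2 at 20nM with Luciferin-ME at its Km, 100uM, driven by an NADPH-regenerating system for 60 min at room temperature.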
# [4] = Stat Signaling Pathway (AID 446); details: ME-180 SIE beta-lactamase reporter, IL-6 stimulated, 5 h; at 7.69 µM (top of the series) unless noted;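 further: ME-180 cervical cancer cells given 40 pM IL-6 alongside compound; SIE-controlled beta-lactamase reporter measured as 460/530 nm FRET emission ratio; on the % scale 0 is the no-effect control and ±100 the full control effect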
# In short: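 Reporter line: ME-180 cervical carcinoma, SIE-beta-lactamase. Treatment: compound with 40 pM IL-6, 5 hrs, 37 C, in low-serum OPTI-MEM with 10 mM HEPES pH 7.3. Detection: 460/530 nm fluorescence.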
# [5] = molecular target: Glucocorticoid receptor (Homo sapiens) (UniProt P04150); assay: GR-GFP Redistribution (AID 450;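 active means compounds whose dose series gives a full or clear partial fitted curve of increased nuclear translocation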; further: potency means the concentration at half of the fitted maximal effect); details: U2OS GR-GFP nuclear translocation, laser cytometry, 2 h
# [6] = molecular target: Glucocorticoid receptor (Homo sapiens) (UniProt P04150); assay: GR-EFC Redistribution (AID 451; calls by dose curve; further: potency means the concentration at half of the fitted maximal effect); details: CHO-K1 GR-EFC translocation, beta-gal luminescence, 2 h
# In short: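 Translocation of GR-ED fusion to nuclear EA restores b-gal, read by luminescence after 1 h room-temperature detection. Engineered CHO-K1 biosensor cells, 1,000/well, exposed 2 h at 37 C to titrations up to 46 uM final.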
# [7] = molecular target: Mitogen-activated protein kinase 10 (Mus musculus) (UniProt Q61831); assay: JNK3 AlphaScreen Assay (AID 530); details: JNK3 lysate, c-Jun phosphorylation; series mostly up to 11.4 µM;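 further: kinase came from lysate of stimulated human HepG2 cells; signal reports phosphorylation of biotinylated GST-cJun 1-79 at Ser73 with 10 µM ATP; on the % scale 0 is the no-effect control and ±100 the full control effect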
# In short: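 Room-temperature AlphaScreen kinase assay; pre-activated HepG2 lysate as JNK3 source, biotin-GST-cJun(1-79) substrate, 10 uM ATP, compound 15 min preincubation.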
# [8] = molecular target: 3',5'-cyclic-AMP phosphodiesterase 4B (Homo sapiens) (UniProt Q07343); assay: qHTS Assay for Inhibitors of PDE-IV (AID 607; active means well fitted activation curve with a large enough effect in the main read-out, with a control signal flat, not every such curve was filed as active; further: % of control where 0% means no effect); details: HEK293 ACTOne CNG channel cells, membrane potential fluorescence; series mostly up to 22.9 µM
# In short: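 Cell-based read-out of cAMP via a modified cyclic nucleotide-gated channel and membrane potential dye (535/590 nm) in HEK293 cells expressing PDE4 endogenously. Compounds tested up to 22.9 uM final; 100 uM RO 20-1724 reference.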
# [9] = molecular target: Cytochrome P450 3A4 (Homo sapiens) (UniProt P08684); assay: qHTS Assay for Activators of Cytochrome P450 3A4 (AID 885; active means well fitted curve in the direction sought with a large enough effect; an effect the other way counts as inactive or inconclusive; further: nearly all actives have a fitted effect of over 65% in size); details: recombinant CYP3A4, Luciferin-PPXE luminescence, 60 min; series mostly up to 11.4 µM
# In short: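 Signal was normalized against complete inhibition by 57 uM ketoconazole. The reaction used 20nM CYP3A4 with 25uM Luciferin-PPXE, 10-min compound preincubation and a 60-min NADPH-supported step at RT.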
# [10] = molecular target: Cytochrome P450 2C9 (Homo sapiens) (UniProt P11712); assay: qHTS Assay for Inhibitors and Substrates of Cytochrome P450 2C9 (AID 883; active means well fitted curve in the direction sought with a large enough effect; an effect the other way counts as inactive or inconclusive; further: nearly all actives have a fitted effect of over 60% in size; further: potency means the concentration at half of the fitted maximal effect; on activity change, negative = inhibition: on the % scale 0 is the no-effect control and ±100 the full control effect); details: recombinant CYP2C9, luciferin-H luminescence, 60 min; series mostly up to 11.4 µM
# In short: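 Turnover of Luciferin-H (100uM, KM) by 10nM human CYP2C9 was measured over 60 min at 37C with NADPH regeneration; inhibitors and some substrates reduce luminescence. Data normalized to sulphaphenazole 57uM.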
# [11] = molecular target: Cytochrome P450 3A4 (Homo sapiens) (UniProt P08684); assay: qHTS Assay for Inhibitors and Substrates of Cytochrome P450 3A4 (AID 884; active means well fitted curve in the direction sought with a large enough effect; an effect the other way counts as inactive or inconclusive; further: nearly all actives have a fitted effect of over 50% in size; further: potency means the concentration at half of the fitted maximal effect); details: recombinant CYP3A4, Luciferin-PPXE luminescence; series mostly up to 57.1 µM
# In short: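 20 nM human CYP3A4 with 25 uM Luciferin-PPXE (at KM) in 200 mM KPO4, preincubated 10 min with compound; NADPH regeneration started a 60 min RT reaction. Luciferin detected by luminescence, normalized to 57 uM ketoconazole as full inhibition.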
# [12] = molecular target: Cytochrome P450 2D6 (Homo sapiens) (UniProt P10635); assay: qHTS Assay for Inhibitors and Substrates of Cytochrome P450 2D6 (AID 891; active means well fitted curve in the direction sought with a large enough effect; an effect the other way counts as inactive or inconclusive; further: nearly all actives have a fitted effect of over 60% in size; further: potency means the concentration at half of the fitted maximal effect); details: recombinant CYP2D6, luciferin-ME EGE luminescence; series mostly up to 11.4 µM
# In short: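 Human CYP2D6 (5 nM) with 30 uM Luciferin-ME EGE (at Km) in 100 mM KPO4, compound preincubated 10 min, then NADPH regeneration system for 60 min at room temperature. Luciferin read by luminescence; normalized to 1.43 uM quinidine.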
# [13] = molecular target: Cytochrome P450 2C19 (Homo sapiens) (UniProt P33261); assay: qHTS Assay for Inhibitors and Substrates of Cytochrome P450 2C19 (AID 899; active means well fitted curve in the direction sought with a large enough effect; an effect the other way counts as inactive or inconclusive; further: nearly all actives have a fitted effect of over 60% in size; further: potency means the concentration at half of the fitted maximal effect); details: recombinant CYP2C19, luciferin-H EGE luminescence; series mostly up to 11.4 µM
# In short: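 Reactions contain 5nM enzyme, 10uM Luciferin-H EGE (KM) and 50mM KPO4; compound preincubates 10 min at 37C, NADPH regeneration starts turnover for 60 min. Luminescence after detection reagent gives activity.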
# [14] = qHTS Assay for Identification of Small Molecule Agonists for Hypoxia Response Element Signaling Pathway (AID 914; active means well fitted activation curve with a large enough effect in the signal ratio, with a control signal flat, not every such curve was filed as active; the % refers to the signal ratio; further: % of control where 0% means no effect); details: ME-180 (cervical carcinoma) HRE-bla reporter, beta-lactamase ratio, CoCl2, 17 h; activation: stronger effect = higher value
# In short: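 qHTS titration; ME-180 HRE-bla cells; EC50 CoCl2 co-treatment, 17 h at 37 degrees Celsius; CCF4 dye, ex 405nm, em 460nm and 530nm; %Activity from ratio; AC50.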
# Chain of Cytochrome P450 2C19 (Homo sapiens) (P33261 whole entry, looked up): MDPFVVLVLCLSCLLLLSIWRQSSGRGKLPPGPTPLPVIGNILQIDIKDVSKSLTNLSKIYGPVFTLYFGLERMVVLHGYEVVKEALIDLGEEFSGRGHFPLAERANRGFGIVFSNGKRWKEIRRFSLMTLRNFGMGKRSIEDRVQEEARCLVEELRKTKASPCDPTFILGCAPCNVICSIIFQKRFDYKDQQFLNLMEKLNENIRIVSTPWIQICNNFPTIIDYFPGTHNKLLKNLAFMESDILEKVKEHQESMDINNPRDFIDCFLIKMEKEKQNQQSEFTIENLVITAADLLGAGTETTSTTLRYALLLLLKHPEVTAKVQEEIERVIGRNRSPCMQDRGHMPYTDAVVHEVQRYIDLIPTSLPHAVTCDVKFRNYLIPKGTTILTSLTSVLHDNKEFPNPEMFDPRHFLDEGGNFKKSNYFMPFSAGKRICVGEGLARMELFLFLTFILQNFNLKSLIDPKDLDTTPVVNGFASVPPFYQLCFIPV
# Chain of Cytochrome P450 1A2 (Homo sapiens) (P05177 whole entry, looked up): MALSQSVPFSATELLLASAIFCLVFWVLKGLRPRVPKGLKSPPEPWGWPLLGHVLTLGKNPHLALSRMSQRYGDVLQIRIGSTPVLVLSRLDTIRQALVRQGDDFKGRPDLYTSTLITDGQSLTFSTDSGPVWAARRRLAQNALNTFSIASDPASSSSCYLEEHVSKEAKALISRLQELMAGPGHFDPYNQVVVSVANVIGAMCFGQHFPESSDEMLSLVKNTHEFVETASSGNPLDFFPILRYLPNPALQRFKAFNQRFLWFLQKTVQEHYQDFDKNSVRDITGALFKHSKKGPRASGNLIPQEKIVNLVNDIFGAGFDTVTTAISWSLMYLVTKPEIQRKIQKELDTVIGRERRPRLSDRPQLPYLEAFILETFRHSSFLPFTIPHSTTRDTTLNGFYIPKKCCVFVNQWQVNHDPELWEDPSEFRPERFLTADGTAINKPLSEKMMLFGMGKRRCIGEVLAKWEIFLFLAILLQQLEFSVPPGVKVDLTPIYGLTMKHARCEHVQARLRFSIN
# Chain of Cytochrome P450 2D6 (Homo sapiens) (P10635 whole entry, looked up): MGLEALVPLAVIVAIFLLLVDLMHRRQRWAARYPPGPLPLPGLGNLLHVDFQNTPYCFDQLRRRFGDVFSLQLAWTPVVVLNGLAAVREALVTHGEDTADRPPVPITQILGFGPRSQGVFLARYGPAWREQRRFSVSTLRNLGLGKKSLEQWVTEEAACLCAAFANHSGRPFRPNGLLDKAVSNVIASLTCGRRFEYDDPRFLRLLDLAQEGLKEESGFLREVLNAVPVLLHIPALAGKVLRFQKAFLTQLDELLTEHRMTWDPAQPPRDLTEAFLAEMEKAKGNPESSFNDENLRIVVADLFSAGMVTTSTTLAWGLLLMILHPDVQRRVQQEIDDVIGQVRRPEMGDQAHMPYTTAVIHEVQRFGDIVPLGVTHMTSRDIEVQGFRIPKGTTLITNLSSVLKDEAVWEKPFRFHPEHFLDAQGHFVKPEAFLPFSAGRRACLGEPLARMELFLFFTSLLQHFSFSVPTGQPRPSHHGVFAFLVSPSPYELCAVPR
# Chain of Glucocorticoid receptor (Homo sapiens) (P04150 whole entry, looked up, the tested form may be a part): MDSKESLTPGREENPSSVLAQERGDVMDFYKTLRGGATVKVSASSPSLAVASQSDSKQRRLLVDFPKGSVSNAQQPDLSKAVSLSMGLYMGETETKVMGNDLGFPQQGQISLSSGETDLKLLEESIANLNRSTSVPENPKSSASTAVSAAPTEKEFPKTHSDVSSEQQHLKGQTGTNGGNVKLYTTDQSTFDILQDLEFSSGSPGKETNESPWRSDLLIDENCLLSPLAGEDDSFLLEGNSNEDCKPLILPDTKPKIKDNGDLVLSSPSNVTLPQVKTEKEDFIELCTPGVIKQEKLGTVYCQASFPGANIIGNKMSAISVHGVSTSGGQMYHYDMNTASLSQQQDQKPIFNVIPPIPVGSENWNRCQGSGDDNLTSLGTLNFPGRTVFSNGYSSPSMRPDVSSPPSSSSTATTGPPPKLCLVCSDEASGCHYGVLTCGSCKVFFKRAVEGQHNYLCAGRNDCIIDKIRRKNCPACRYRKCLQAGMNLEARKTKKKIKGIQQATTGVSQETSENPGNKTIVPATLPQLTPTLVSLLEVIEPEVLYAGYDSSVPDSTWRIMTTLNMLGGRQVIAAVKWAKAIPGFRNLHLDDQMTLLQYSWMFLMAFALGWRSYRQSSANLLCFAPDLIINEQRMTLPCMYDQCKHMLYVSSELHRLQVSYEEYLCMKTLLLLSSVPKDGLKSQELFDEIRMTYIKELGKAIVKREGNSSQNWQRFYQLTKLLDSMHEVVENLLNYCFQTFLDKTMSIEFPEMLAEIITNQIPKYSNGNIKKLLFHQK
# Chain of Cytochrome P450 2C9 (Homo sapiens) (P11712 whole entry, looked up): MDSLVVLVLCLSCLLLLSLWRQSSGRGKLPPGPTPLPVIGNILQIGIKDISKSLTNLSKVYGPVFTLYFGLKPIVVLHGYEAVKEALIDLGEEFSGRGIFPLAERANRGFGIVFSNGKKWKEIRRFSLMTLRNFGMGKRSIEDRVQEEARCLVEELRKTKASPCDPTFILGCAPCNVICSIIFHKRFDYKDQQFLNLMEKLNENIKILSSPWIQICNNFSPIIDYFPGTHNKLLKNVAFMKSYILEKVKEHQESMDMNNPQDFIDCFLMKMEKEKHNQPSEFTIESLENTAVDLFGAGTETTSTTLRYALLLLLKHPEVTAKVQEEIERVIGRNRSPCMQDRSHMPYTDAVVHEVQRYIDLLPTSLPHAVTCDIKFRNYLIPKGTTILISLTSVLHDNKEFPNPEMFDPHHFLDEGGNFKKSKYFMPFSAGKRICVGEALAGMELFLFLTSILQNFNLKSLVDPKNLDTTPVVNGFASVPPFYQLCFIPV
# Chain of Cytochrome P450 3A4 (Homo sapiens) (P08684 whole entry, looked up): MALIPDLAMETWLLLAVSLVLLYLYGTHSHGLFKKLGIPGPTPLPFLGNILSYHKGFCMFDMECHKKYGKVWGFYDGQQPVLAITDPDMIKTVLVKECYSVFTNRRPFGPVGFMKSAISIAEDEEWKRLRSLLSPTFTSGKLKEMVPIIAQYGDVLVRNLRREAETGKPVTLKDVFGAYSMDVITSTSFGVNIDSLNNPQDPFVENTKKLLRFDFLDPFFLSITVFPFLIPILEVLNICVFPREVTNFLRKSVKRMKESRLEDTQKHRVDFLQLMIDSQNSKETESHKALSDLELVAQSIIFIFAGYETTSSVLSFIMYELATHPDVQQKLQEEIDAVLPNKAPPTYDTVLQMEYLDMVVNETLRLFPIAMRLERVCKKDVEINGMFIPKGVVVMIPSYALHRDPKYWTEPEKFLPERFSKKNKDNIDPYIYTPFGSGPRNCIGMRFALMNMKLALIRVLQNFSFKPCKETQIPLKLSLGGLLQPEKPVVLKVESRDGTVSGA
# Chain of 3',5'-cyclic-AMP phosphodiesterase 4B (Homo sapiens) (Q07343 whole entry, looked up): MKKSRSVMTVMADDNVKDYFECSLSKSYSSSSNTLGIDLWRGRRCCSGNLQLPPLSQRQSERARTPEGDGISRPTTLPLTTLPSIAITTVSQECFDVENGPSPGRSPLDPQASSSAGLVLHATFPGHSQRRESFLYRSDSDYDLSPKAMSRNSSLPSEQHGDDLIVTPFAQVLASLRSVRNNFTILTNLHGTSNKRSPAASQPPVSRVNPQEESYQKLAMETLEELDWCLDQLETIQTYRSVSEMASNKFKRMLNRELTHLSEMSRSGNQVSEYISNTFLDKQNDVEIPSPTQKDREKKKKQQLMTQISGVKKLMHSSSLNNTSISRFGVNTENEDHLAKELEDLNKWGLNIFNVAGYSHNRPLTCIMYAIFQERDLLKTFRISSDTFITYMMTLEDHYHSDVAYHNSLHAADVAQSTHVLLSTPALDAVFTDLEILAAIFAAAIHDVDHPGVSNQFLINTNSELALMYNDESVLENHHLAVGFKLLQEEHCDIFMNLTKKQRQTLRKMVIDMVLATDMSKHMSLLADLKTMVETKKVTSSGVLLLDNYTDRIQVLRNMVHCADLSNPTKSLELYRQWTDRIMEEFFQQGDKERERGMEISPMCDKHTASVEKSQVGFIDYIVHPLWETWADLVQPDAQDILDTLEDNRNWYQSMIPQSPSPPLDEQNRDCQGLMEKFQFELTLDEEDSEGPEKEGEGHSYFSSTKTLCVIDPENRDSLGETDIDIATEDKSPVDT
# Chain of Lysosomal acid glucosylceramidase (Homo sapiens) (P04062 whole entry, looked up): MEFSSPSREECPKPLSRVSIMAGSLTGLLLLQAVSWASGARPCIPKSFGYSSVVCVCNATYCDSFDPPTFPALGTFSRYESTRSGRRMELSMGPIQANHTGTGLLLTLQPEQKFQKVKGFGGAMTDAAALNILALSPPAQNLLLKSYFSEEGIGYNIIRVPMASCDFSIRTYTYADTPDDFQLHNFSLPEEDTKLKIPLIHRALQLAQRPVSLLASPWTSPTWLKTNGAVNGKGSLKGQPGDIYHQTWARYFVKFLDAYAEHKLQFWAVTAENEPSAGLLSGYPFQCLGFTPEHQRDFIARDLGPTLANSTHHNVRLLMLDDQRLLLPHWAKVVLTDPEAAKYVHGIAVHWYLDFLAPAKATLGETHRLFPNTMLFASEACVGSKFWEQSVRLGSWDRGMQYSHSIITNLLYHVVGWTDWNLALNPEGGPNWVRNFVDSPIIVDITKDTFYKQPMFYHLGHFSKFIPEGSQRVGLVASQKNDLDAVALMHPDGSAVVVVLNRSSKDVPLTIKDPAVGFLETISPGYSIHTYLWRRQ
Structure (SMILES),Potency [1] [µM],"activity change, negative = inhibition [2] [%]","activity change, negative = inhibition [3]","activity, negative = inhibition [4] [%]",Potency [5],Potency [6] [µM],Potency [7],Potency [8],Potency [9],Potency [3],Potency [10],Potency [11],Potency [12],Potency [13],activation [14] [%],"activity change, negative = inhibition [11]"
Cc1ccccc1C(=N)c1ccccc1Cc1cccc2ccccc12,> 11.4,5.2,-17.7% [at 2.29 µM],9.25,> 46 µM,> 9.22,inactive,inactive,inactive,,,,,,,
c1ccc(SC(Sc2ccccc2)c2ccc3c(c2)OCO3)cc1,> 11.4,-9.51,,-12,> 46 µM,> 9.22,inactive,inactive,inactive,0.501 µM (active),3.16 µM (active),2.51 µM (active),3.16 µM (active),0.0316 µM (active),,
O=C(c1ccccc1)[C@H](Nc1ccc2ccccc2c1)c1ccccc1,> 11.4,23.6,,-0.0129,> 46 µM,> 9.22,inactive,inactive,inactive,0.794 µM (active),,3.16 µM (active),,,,
Cc1ccc(N[C@H](c2ccccc2)c2ccc3cccnc3c2O)cc1,> 11.4,-6.67,-24.5% [at 2.29 µM],3.71,> 46 µM,> 9.22,inactive,inactive,inactive,,,,,,,
CN(C)CC(C)(C)CN1c2ccccc2Sc2ccccc21,> 11.4,24,,0.898,> 46 µM,> 9.22,inactive,inactive,inactive,inactive,,,0.199 µM (active),,,
Cc1ccc(C(=N)c2ccccc2Cc2cccc3ccccc23)c2ccccc12,> 11.4,-3.34,,13.8,> 46 µM,> 9.22,inactive,inactive,inactive,1 µM (active),,3.98 µM (active),,1.26 µM (active),,
Cc1cc(Cc2cc(C)cc(C(C)(C)C)c2O)c(O)c(Cc2cc(C)cc(C(C)(C)C)c2O)c1,> 11.4,-27.2,-15.6% [at 2.29 µM],6.72,> 46 µM,> 9.22,inactive,inactive,,,3.16 µM (active),,,3.16 µM (active),,
N#CCCn1c(=O)c(-c2ccccc2)nc2cnc(OCc3ccccc3)nc21,> 11.4,-17.7,,-1.68,> 9.22 µM,> 46,inactive,inactive,inactive,3.16 µM (active),,,,,,
Cc1ccc(C)c(/C(=N\N=C(N)N)C2CC2)c1,> 11.4,-1.56,1.1% [at 2.29 µM],4.46,> 46 µM,> 9.22,inactive,inactive,,,,,,,,
N=C(N)SCc1nc(-c2ccc(Cl)cc2)no1,> 11.4,26,,17.8,> 46 µM,> 9.22,inactive,inactive,inactive,1.26 µM (active),3.98 µM (active),,,,,
c1ccc(/C(=N/Nc2nc3ccccc3s2)c2ccccn2)cc1,> 11.4,-20.5,,-1.49,> 46 µM,> 9.22,inactive,inactive,inactive,3.16 µM (active),,,,,,
Oc1ccc(Cc2cc(Cl)cc(Cl)c2O)cc1Cl,> 11.4,-21.8,,-9.97,> 46 µM,> 9.22,inactive,inactive,inactive,1.58 µM (active),0.199 µM (active),,,1.26 µM (active),,
CO[C@@H]1/C=C\O[C@@]2(C)Oc3c(C)c(O)c4c(c3C2=O)C(=N[C@H]2CC[C@H](O)O[C@@H]2C)C=C(NC(=O)/C(C)=C\C(=O)[C@@H]2C[C@@H]2[C@@H](O)[C@H](C)[C@@H](O)[C@H](C)[C@H](OC(C)=O)[C@@H]1C)C4=O,> 11.4,26.3,,-2.6,> 46 µM,> 9.22,inactive,inactive,inactive,inactive,,1.26 µM (active),,2.51 µM (active),,
Cc1c2cccc(Sc3ccccc3)c2c2c3c(cccc13)[S+](c1ccccc1)C2 (centres undefined),> 11.4,-7.04,-17.3% [at 2.29 µM],2.31,> 46 µM,> 9.22,inactive,inactive,inactive,,2.51 µM (active),,,0.0631 µM (active),-19.6,
c1ccc2sc(SCSc3nc4ccccc4s3)nc2c1,> 11.4,-1.38,,2.46,> 46 µM,> 9.22,inactive,inactive,inactive,3.98 µM (active),,3.16 µM (active),,1.26 µM (active),,
O=C(O)/C=C\C(=O)Nc1cccc2c1-c1ccccc1C2=O,> 11.4,-2.3,,-4.51,> 46 µM,> 9.22,inactive,inactive,,2.51 µM (active),,,,,,
O=C(O)C(=Cc1ccc(-c2ccccc2)cc1)C(=O)O,> 11.4,-9.3,,-12.1,> 46 µM,> 9.22,inactive,inactive,,0.794 µM (active),inactive,,inactive,inactive,,-41.1% [at 11.4 µM]
Oc1ccc2ccccc2c1/C=C\c1ccc2c(Br)cc(Br)c(O)c2n1,> 11.4,-7.49,,1.04,> 46 µM,> 9.22,inactive,inactive,,3.98 µM (active),2.51 µM (active),,,,,
N[C@@H](CC1=CS(=O)(=O)c2ccc(Cl)cc21)C(=O)O,> 11.4,-5.74,,-1.77,> 46 µM,> 9.22,inactive,inactive,inactive,0.398 µM (active),,,,,,
Oc1ccc2ccccc2c1Cc1c(O)ccc2ccccc12,> 11.4,0.512,,-5.79,> 46 µM,> 9.22,inactive,inactive,,3.98 µM (active),2 µM (active),,,0.316 µM (active),,
Cc1cc(C)cc(C(=N)c2ccccc2Cc2cccc3ccccc23)c1,> 11.4,1.53,-5.4% [at 2.29 µM],8.92,> 46 µM,> 9.22,inactive,inactive,inactive,,inactive,,,1.58 µM (active),,
C[C@@]12C[C@H](O)[C@@H]3[C@H](CCC4=CC(=O)CC[C@]43C)[C@H]1CC[C@@H]2c1csc(N)n1,> 11.4,4.13,-9.8% [at 2.29 µM],-3.43,1.73 µM (active),> 9.22,inactive,inactive,inactive,,,2.51 µM (active),,3.98 µM (active),,
Cc1ccc(C2=C(Cl)C(=O)C(c3ccc(C)cc3)=C(Cl)C2=O)cc1,> 11.4,4.65,-16.9% [at 2.29 µM],-13.6,> 46 µM,> 9.22,inactive,inactive,,,1.58 µM (active),,,,,
Cc1cc(O)c(C(C)C)cc1N=Cc1ccccc1O,> 11.4,7.1,,-2.05,> 46 µM,> 9.22,inactive,inactive,inactive,1.58 µM (active),0.631 µM (active),3.16 µM (active),,0.398 µM (active),,
CCN(CC)CC[n+]1ccc2c(C)c3[nH]c4ccccc4c3c(C)c2c1,> 11.4,-22.3,,29.6,> 46 µM,> 9.22,inactive,inactive,,2.51 µM (active),,,,,,
Cc1ccc(C2=Nc3ccccc3S[C@@H](c3cccc([N+](=O)[O-])c3)C2)cc1,> 11.4,-7.9,,-8.15,> 46 µM,> 9.22,inactive,inactive,inactive,2 µM (active),,3.98 µM (active),,3.98 µM (active),,
CC(C)C(=O)C(C)(C)CCc1ccccn1,> 11.4,27.3,,1.04,> 46 µM,> 9.22,inactive,inactive,,2.51 µM (active),,,,,,
OCCN(CCO)c1ncnc2nc[nH]c12,> 11.4,-2.15,,-0.624,> 46 µM,> 9.22,inactive,inactive,,inactive,,,,,,
